This passage reports growth results from PubChem BioAssay (NCI).

Experiment in all cases: NCI-60 one-dose screen, 48 h (100 = growth as untreated, 0 = no growth, -100 = all killed)
One test has as its system NCI-H23 lung. To be noted: 10 µM unless noted.
Another test has as its system NCI-H226 lung. The note with it: 10 µM unless noted.
In a further test the test system is NCI-H322M lung. To be noted: 10 µM unless noted.
The subject of another test is NCI-H460 lung. To be noted: 10 µM unless noted.
The next test relates to HOP-92 NSCLC. The note with it: 10 µM.
A further test deals with NCI-H522 lung. The note with it: 10 µM.
A further test has as its system A549/ATCC NSCLC. To be noted: 10 µM unless noted.
For a further test, the system named is 786-0 renal. To be noted: 10 µM unless noted.
The subject of the next test is DU-145 prostate. The note with it: 10 µM unless noted.
The subject of a further test is K-562 leukemia. The note with it: 10 µM unless noted.
A further test relates to MALME-3M melanoma. The note with it: 10 µM unless noted.
In a further test the test system is MDA-MB-231 breast. To be noted: 10 µM unless noted.
Another test deals with RXF 393 renal. To be noted: 10 µM unless noted.
The subject of a further test is SF-268 CNS. The note with it: 10 µM unless noted.
A further test concerns SF-295 CNS. To be noted: 10 µM unless noted.
The next test has as its system SF-539 CNS. To be noted: 10 µM unless noted.
The test system of the next test is UACC-257 melanoma. To be noted: 10 µM unless noted.
For a further test, the system named is M14 melanoma. To be noted: 10 µM unless noted.

This is part of a sample that, as a whole, favours compounds with a hit. Of some 83,000 tested, about 20% had one in any assay.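 Each cell line was grown in a 96-well plate and treated with one concentration of compound for 48 hours. Values below 10 were considered active.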 Unmarked numbers belong to inactive results. Calls of active or inactive are those of the source.

In the case of `CNCCCNCCCCNCCCN1C(=O)c2ccc3c4c(ccc(c24)C1=O)C(=O)N(CCCNCc1ccccc1OC)C3=O`, the growth was 24.9% in the test on NCI-H23 lung; 35.7% with NCI-H226 lung; 22.8% in the test on NCI-H322M lung; 13.5% in the test with NCI-H460 lung; 69% with HOP-92 NSCLC; 31.3% with NCI-H522 lung. The growth with A549/ATCC NSCLC was 21.6%; in the test with 786-0 renal, 38.6%; in the test with DU-145 prostate, 29.1%; with K-562 leukemia, 20.2%; in the test with MALME-3M melanoma, -26.1% (active); with MDA-MB-231 breast, 47.3%. For the same compound, the growth was 20.1% with RXF 393 renal; 17.7% with SF-268 CNS; 22.1% in the test with SF-295 CNS; 21.7% in the test with SF-539 CNS; 29.2% in the test on UACC-257 melanoma; 24% with M14 melanoma.

Consider `COc1cc(-c2cc3cnccc3c3nc(N)c4ccncc4c23)cc(OC)c1OC`, for which the growth was 64.3% in the test with NCI-H23 lung; 56.1% in the test with NCI-H226 lung; 58.7% in the test on NCI-H322M lung; 54.9% with NCI-H460 lung; -0.882% (active) with HOP-92 NSCLC; 57.1% in the test on NCI-H522 lung. Moreover, the growth was 42.5% with A549/ATCC NSCLC; 24.8% in the test on 786-0 renal; 62.3% with DU-145 prostate; 24.1% in the test on K-562 leukemia; 59.8% in the test on MALME-3M melanoma; 42.9% in the test with MDA-MB-231 breast. In addition, the growth in the test on RXF 393 renal is 8.24% (active); in the test on SF-268 CNS it was 49.4%; in the test on SF-295 CNS it was 67.3%; with SF-539 CNS it was 38%; with UACC-257 melanoma it was 92.2%; in the test with M14 melanoma, 68.1%.

Take `Cc1nnc(/N=C2\NC(=O)/C(=C/C=C/c3ccccc3)S2)s1`: the growth with NCI-H23 lung was 55.2%; with NCI-H226 lung, 78%; with NCI-H322M lung it was 72.8%; in the test with NCI-H460 lung it was 24.5%; in the test with HOP-92 NSCLC, 56.9%; with NCI-H522 lung, 1.52% (active). Moreover, the growth with A549/ATCC NSCLC is 39.8%; in the test with 786-0 renal, 66.9%; in the test with DU-145 prostate it was 57.5%; in the test on K-562 leukemia, 36%; in the test on MALME-3M melanoma, 54.1%; in the test on MDA-MB-231 breast, 71.4%. For the same compound, the growth with RXF 393 renal was 69.2%; in the test on SF-268 CNS, 51.9%; in the test on SF-295 CNS, 32.5%; in the test on SF-539 CNS, 64.9%; in the test with UACC-257 melanoma, 75.3%; with M14 melanoma, 49.8%.

For `CCCCCCCCc1ccc(OCCOCC[N+](C)(C)CC)cc1` (tested in a mixture with another compound), the growth with NCI-H23 lung is 26.8%; in the test on NCI-H226 lung, 56.5%; in the test with NCI-H322M lung, 94%; in the test with NCI-H460 lung it was 39.9%; in the test on HOP-92 NSCLC it was 6.23% (active); in the test on NCI-H522 lung, 3.68% (active). Besides, the growth in the test with A549/ATCC NSCLC was 69.5%; in the test with 786-0 renal, 87.8%; in the test on DU-145 prostate, 64.5%; in the test with K-562 leukemia, 22.8%; in the test with MALME-3M melanoma it was -19.9% (active); with MDA-MB-231 breast, 22.2%. Besides, the growth in the test on RXF 393 renal was 50.3%; with SF-268 CNS it was 23%; in the test with SF-295 CNS it was 97.2%; with SF-539 CNS, 18.4%; in the test on UACC-257 melanoma, 12.9%; in the test on M14 melanoma it was 44.5%.

As to `COc1cc(OC)cc(-c2ccc(-c3ccc(C(=N)N)cc3)s2)c1`, the growth in the test on NCI-H23 lung is -77.5% (active); with NCI-H226 lung it was -67.5% (active); in the test with NCI-H322M lung, -89.3% (active); in the test with NCI-H460 lung, -88.5% (active); in the test with HOP-92 NSCLC, -80.6% (active); in the test on NCI-H522 lung it was -58.2% (active). Also, the growth in the test on A549/ATCC NSCLC was -41.5% (active); in the test with 786-0 renal, -60.2% (active); in the test on DU-145 prostate it was -90.6% (active); with K-562 leukemia, -39.8% (active); with MALME-3M melanoma it was -80.7% (active); in the test with MDA-MB-231 breast, -77% (active). Also, the growth was -94.3% (active) in the test with RXF 393 renal; -72.2% (active) in the test on SF-268 CNS; -88.4% (active) in the test on SF-295 CNS; -88.7% (active) in the test on SF-539 CNS; -58% (active) in the test with UACC-257 melanoma; -90.5% (active) in the test with M14 melanoma.

Regarding `CCOC(=O)c1cc(C(=O)c2ccc(Br)cc2)n2cc(C)cc(C)c12`, the growth with NCI-H23 lung is 95.2%; with NCI-H226 lung, 87.2%; with NCI-H322M lung, 96.7%; in the test with NCI-H460 lung it was 95.9%; with HOP-92 NSCLC it was 77.9%; with NCI-H522 lung it was 77.3%. The growth in the test with A549/ATCC NSCLC is 75.7%; with 786-0 renal, 96.3%; with DU-145 prostate, 100%; in the test on K-562 leukemia, 99%; with MALME-3M melanoma, 96.1%; in the test with MDA-MB-231 breast, 79.8%. For the same compound, the growth was 64.2% in the test with RXF 393 renal; 97.2% in the test with SF-268 CNS; 100% in the test with SF-295 CNS; 87.3% with SF-539 CNS; 87.2% with UACC-257 melanoma; 94.2% in the test with M14 melanoma.

With `Nc1nc2c(c3ncncc13)C(c1cccc(C(F)(F)F)c1)Cc1ncncc1-2` (centres undefined), the growth in the test with NCI-H23 lung was 18.4%; in the test on NCI-H226 lung it was 55.6%; in the test with NCI-H322M lung, 39%; in the test with NCI-H460 lung, 10%; in the test on HOP-92 NSCLC, 46%; with NCI-H522 lung, 32.9%. The growth was 39.8% in the test with A549/ATCC NSCLC; 28.5% in the test on 786-0 renal; 15.6% with DU-145 prostate; 16.9% with K-562 leukemia; 66.2% in the test on MALME-3M melanoma; 45% in the test with MDA-MB-231 breast. Also, the growth was 6.31% (active) with RXF 393 renal; 45.8% in the test on SF-268 CNS; 11.9% with SF-295 CNS; -26.6% (active) with SF-539 CNS; 67.9% with UACC-257 melanoma; 11.4% in the test on M14 melanoma.

For the compound `COc1cc2ncnc(Nc3ccc4c(cnn4C(=O)Nc4ccccc4)c3)c2cc1OC`, the growth was 100% in the test on NCI-H23 lung; 103% with NCI-H226 lung; 81.1% with NCI-H322M lung; 103% in the test on NCI-H460 lung; 82.8% with HOP-92 NSCLC; 89.4% with NCI-H522 lung. Also, the growth in the test with A549/ATCC NSCLC is 72.9%; with 786-0 renal, 81.5%; with DU-145 prostate, 89.3%; with K-562 leukemia it was 58.3%; with MALME-3M melanoma it was 85.6%; in the test with MDA-MB-231 breast, 112%. For the same compound, the growth was 87.3% in the test with RXF 393 renal; 97.2% with SF-268 CNS; 100% in the test with SF-295 CNS; 86.1% in the test with SF-539 CNS; 94.9% in the test with UACC-257 melanoma; 95.7% with M14 melanoma.
